Screening data as filed in PubChem.
Most compounds without a hit are left out; they make up all but 12% or so of the library.
HP1b binding inh: HP1-beta chromodomain-methylated histone interaction inhibition; P83916; actives 0.56% (n = 390,000); AID 540317; AlphaScreen HP1-beta / biotin-H3K9me3 peptide binding; Potency, µM (doses to about 114 µM), inactives show top-dose activity change, negative = inhibition, usual class: inhibitors; further: nearly all actives have a fitted effect of over 70% in size
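HP1-beta protein (50 nM final) preincubated 30 min at room temperature with biotinylated H3(1-18)K9me3 peptide (50 nM) in PBS pH 7.4, 0.01% Tween-20, then compound added for 30 min. AlphaScreen streptavidin donor/nickel chelate acceptor beads (10 ug/mL final), 30 min dark, luminescence read.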
JMJD2A Tudor: JMJD2A Tudor domain (human) inhibition. O75164. AlphaScreen JMJD2A-Tudor / H3K4me3 peptide binding. Potency, µM (doses to about 114 µM), for the others: at the top dose activity change, negative = inhibition, most hits filed as inhibitors. actives 4.4% (n = 390,000); further: on the % scale 0 is the no-effect control and ±100 the full control effect; nearly all actives have a fitted effect of over 50% in size
G9a block: blocks human histone lysine methyltransferase G9a. G9a H3K9 monomethylation, AlphaScreen, 2 h. actives 8.8% (n = 350,000). AID 504332. Potency, µM (titrated, usually from 102 µM), without a hit: top-dose activity, negative = inhibition, most hits filed as inhibitors; further: on the % scale 0 is the no-effect control and ±100 the full control effect; nearly all actives have a fitted effect of over 75% in size
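G9a (20 nM) was preincubated 15 min with compound, then reacted 2 h at room temperature with 500 nM biotin-H3K9 peptide and 20 µM SAM. Monomethyl-H3K9 detected by AlphaScreen using anti-H3K9me1 antibody.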
Sfp PPTase inh: inhibitors of Bacillus subtilis Sfp phosphopantetheinyl transferase; Q9F4F7; Biochemical Sfp PPTase activity, qHTS; Potency, µM, for inactives: largest response in the series, negative = inhibition, actives largely listed as inhibitors; actives 3.5% (n = 310,000); AID 1490;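 further: the enzyme is Sfp with the accession as filed and its product quenches rhodamine fluorescence; 0% = enzyme reaction without inhibitor and -100% = no enzyme wells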
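Buffer: 50 mM Hepes-Na pH 7.6, 10 mM MgCl2, 0.01% Nonidet P-40, 0.01% BSA. Enzyme 15 nM, pre-exposed to compound 15 min; substrates then added and fluorescence change tracked over 30 min.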
BAZ2B block: BAZ2B (human) inhibition. actives 4.4% (n = 360,000). Potency, µM (doses to about 114 µM), without a hit: top-dose activity change, negative = inhibition, most hits filed as inhibitors. AlphaScreen BAZ2B-H3K14Ac peptide displacement. AID 504333; further: on the % scale 0 is the no-effect control and ±100 the full control effect; nearly all actives have a fitted effect of over 60% in size
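Complex of BAZ2B and biotin-H3K14Ac (50 nM apiece) forms over 30 min at RT, then faces library compounds up to 110 uM for another 30 min; AlphaScreen beads added, 20 min dark incubation, luminescence read.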
Numbers without * were called inactive; ? = inconclusive; · = not tested or not shown; [ ] = remark or other dose. The call rests on the fitted dose curve; in most records, active means well fitted curve in the direction sought with a large enough effect; inconclusive means small, poorly fitted or top-dose-only effect, or another doubt; inactive means no such curve, though single readings can be large; an effect the other way counts as inactive or inconclusive. Potency means the concentration at half of the fitted maximal effect.

SMILES	HP1b binding inh	JMJD2A Tudor	G9a block	Sfp PPTase inh	BAZ2B block
C#CCOCCOCCOCCNc1nc(N2CCN(C(=O)Cn3cc(CC(C)O)nn3)CC2)nc(N2CCN(C(=O)[C@H]([C@@H](C)CC)n3cc(CCCN=C(N)N)nn3)CC2)n1 (stereo partly drawn)	30.6%	-7.6%	50.1µM*	12.0%	?
CCCCCCCn1c2c(c(=N)c3c1CCC3)CCCC2	24.3%	1.0%	44.7µM*	-9.1%	?
CNC(=O)c1c(NC(=O)CCS(=O)(=O)c2ccc(C)cc2)sc2c1CCN(C(=O)OC)C2	15.2%	-9.0%	50.1µM*	·	-4.1%
COc1ccccc1NS(=O)(=O)c1cccc(C(=O)NNC(=O)c2ccc(Cl)nc2)c1	19.3%[57 µM]	-4.1%	·	·	·
Cc1ccc(C(=O)CSc2nnc(-c3ccco3)n2C)cc1	-16.6%	8.91µM*	·	18.4%	-13.6%
COc1ccc(S(=O)(=O)NCC(c2ccco2)N2CCOCC2)cc1OC (stereo not drawn)	9.6%	1.6%	12.6µM*	·	-3.6%
COc1cccc(N/C(=N/C(=S)Nc2ccc(C)cc2C)Nc2nc(C)cc(C)n2)c1	32.5%	-7.9%	·	?	-17.7%
O=C(c1ccc([N+](=O)[O-])s1)N1CCN(c2ccccc2)CC1	3.3%	-19.0%	?	-3.2%	-12.7%
O=C(CCCN1C(=O)/C(=C/c2cccc(Br)c2)SC1=S)NCCCN1CCOCC1	-19.0%	44.7µM*	44.7µM*	?	10µM*
CCOC(=O)c1c(C)nn(-c2ccc(NC(=O)c3cccs3)cc2)c1C	39.6%	-13.1%	-10.5%[12.7 µM]	-4.3%	-3.3%
